An excerpt weighted towards active compounds, which were near 13% of everything screened.
Shiga inhibitor: A qHTS for Small Molecule Inhibitors of Shiga Toxin; Vero cells, Shiga toxin protein synthesis inhibition reporter; inhibition, % at 38.7 µM; 290,000 compounds, 9.2% hits; AID 2315, 2010; in the data active = inhibition mostly above about 28%, no sharp cut-off; inactive = mostly below about 43%
HCV inh: qHTS Assay for Inhibitors of Hepatitis C Virus (HCV); Huh7.5.1 HCVcc-Cre infection, luciferase reporter, 44 h; Potency, µM (titrated, usually from 41.8 µM), actives largely listed as inhibitors; 340,000 compounds, 3.4% hits; AID 651820, 2012; active = well fitted inhibition curve with a large enough effect; inconclusive = small, poorly fitted or top-dose-only effect, or another doubt; inactive = no such curve, though single readings can be large or run the other way
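After 44 h co-culture of compound, cells and HCVcc-Cre (~0.5 moi), substrate is added for 15 min at room temperature and luciferase measured over 15 sec. Cells were seeded at 1,000/well and pre-cultured 4 h.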
CHX counter: Cycloheximide Counterscreen for Small Molecule Inhibitors of Shiga Toxin. cell reporter, cycloheximide protein synthesis inhibition counterscreen. max response, %. 300,000 compounds, 12% hits. AID 2314, 2010; in the data active = max response mostly above about 13%, no sharp cut-off; inactive = mostly below about 14%; note: read at 38.3 µM for the half of the compounds with a filed dose
FMDV antiviral: High Throughput Screening for Foot and Mouth Disease Virus Antivirals | FMDV antiviral cell-based qHTS | Potency, µM (doses to about 57.9 µM), most hits filed as inhibitors | 410,000 compounds, 1.2% hits | AID 1159524, 2015; calls by dose curve; tested in HEK293T cells; note: read-out not given here; nearly all actives have a fitted effect of over 45% in size
Lassa entry inh: qHTS for Inhibitors of binding or entry into cells for Lassa Virus | AID 540256, 2011 | Potency, µM (titrated, usually from 37.9 µM), actives largely listed as inhibitors | Lassa virus pseudotype entry inhibition, cell reporter | 300,000 compounds, 1.2% hits; calls by dose curve; tested in HEK293 cells; note: nearly all actives have a fitted effect of over 50% in size
MARV entry inh: qHTS for inhibitors of binding or entry into cells for Marburg Virus. Marburg virus pseudotyped entry inhibition, cell reporter. Potency, µM (titrated, usually from 37.8 µM), most hits filed as inhibitors. 300,000 compounds, 1.8% hits. AID 540276, 2011; calls by dose curve; tested in HEK293 cells
Numbers stand for hits; [ ] = dose if it differs, or a comment.

Screening N/C(=N\OC(=O)Cc1ccccc1)c1ccncc1 returned Shiga inhibitor inactive, HCV inh inactive, CHX counter inactive, FMDV antiviral inactive, Lassa entry inh inactive and MARV entry inh inactive.
Screening Cn1ccnc1SCC(=O)c1c[nH]c2ccccc12 returned Shiga inhibitor 78, HCV inh inactive, CHX counter 44, FMDV antiviral inactive, Lassa entry inh inactive and MARV entry inh inconclusive.
Screening COc1ccc(/C=C/c2nc3ccccc3n2Cc2ccccc2OC)cc1 returned Shiga inhibitor 106, HCV inh inconclusive, CHX counter 69, FMDV antiviral inactive, Lassa entry inh inconclusive and MARV entry inh inconclusive.
`CCOc1cccc2sc(N(CCCN(C)C)C(=O)c3ccc(C(=O)c4ccccc4)cc3)nc12` gave Shiga inhibitor inactive, HCV inh inconclusive, CHX counter inactive, FMDV antiviral inactive, Lassa entry inh inconclusive and MARV entry inh inconclusive.
For CCn1ncc(/C=N\NC(=O)c2ccc3c(c2)c(C)c(C)n3Cc2ccccc2)c1C the results were Shiga inhibitor inactive, HCV inh inactive, CHX counter inactive, FMDV antiviral inconclusive, Lassa entry inh inactive and MARV entry inh inconclusive.
`CC1Cc2ccccc2N1C(=O)c1ccc(N2CCCCC2)c([N+](=O)[O-])c1` (configuration not stated) gave Shiga inhibitor inactive, HCV inh inactive, CHX counter inactive, FMDV antiviral inactive, Lassa entry inh inconclusive and MARV entry inh inactive.
`O=C(OCc1cc(=O)n2cc(Br)ccc2n1)C1COc2ccccc2O1` (configuration not stated) gave Shiga inhibitor inactive, HCV inh inactive, CHX counter inactive, FMDV antiviral inactive, Lassa entry inh inactive and MARV entry inh inactive.
Screening CNC(=O)/C(C#N)=C\c1ccc(CNS(=O)(=O)c2ccccc2)o1 returned Shiga inhibitor inactive, HCV inh inactive, CHX counter inactive, FMDV antiviral inactive, Lassa entry inh inactive and MARV entry inh inconclusive.
For CCCC(=O)Nc1ccccc1NC(=O)c1cc(OC)c(OC)c(OC)c1 the results were Shiga inhibitor inactive, HCV inh inactive, CHX counter inactive, FMDV antiviral inactive, Lassa entry inh inactive and MARV entry inh inactive.
Cn1nnc2c(NCc3ccccc3Cl)ncnc21 was read as FMDV antiviral inactive and Lassa entry inh inactive.
Screening CC(=O)C1=C(C)NC(SCC(=O)c2ccc(F)cc2)=C(C#N)C1CC(C)C (configuration not stated) returned Shiga inhibitor 88, HCV inh inconclusive, CHX counter 63, FMDV antiviral inactive, Lassa entry inh inconclusive and MARV entry inh inactive.
Screening CC1CC(C)CN(S(=O)(=O)c2cc3c4c(c2)CCN4C(=O)CC3)C1 (configuration not stated) returned HCV inh inactive, FMDV antiviral inactive, Lassa entry inh inactive and MARV entry inh inactive.
For CN(Cc1ccccc1)C(=O)c1ccc(NC(=O)Cc2ccc(NC(=O)C3CCCN(C(=O)C4CCCCC4)C3)cc2)cc1 (configuration not stated) the results were HCV inh inactive[8.37 µM] and FMDV antiviral inactive.
COc1ccc(C(=O)N(C)c2ccccc2C(=O)NCCc2ccccc2)cc1 was read as Shiga inhibitor inactive, HCV inh inconclusive, CHX counter inactive, FMDV antiviral inactive, Lassa entry inh 4µM and MARV entry inh inconclusive.
`O=C(CSc1ccc2c(c1)OCCO2)Nc1ccc(Cl)cn1` gave Shiga inhibitor inactive, HCV inh inactive, CHX counter inactive, FMDV antiviral inactive, Lassa entry inh inconclusive and MARV entry inh inactive.
Screening O=C(COc1ccccc1)Nc1nccs1 returned Shiga inhibitor 52.9, HCV inh inactive, CHX counter 30.3, Lassa entry inh inactive and MARV entry inh inactive.
CC1(C)Nc2ccccc2C(=O)N1c1ccccc1 was read as HCV inh inactive, CHX counter 19, FMDV antiviral inactive, Lassa entry inh inactive and MARV entry inh inactive.
`COc1ccc(C(=O)N/N=C/c2ccc(OC)c(COc3ccccc3)c2)cc1` gave Shiga inhibitor inactive, HCV inh inconclusive, CHX counter inactive, FMDV antiviral inactive, Lassa entry inh inactive and MARV entry inh inconclusive.
`Nc1ccccc1NC1=CC(=O)CC(c2ccccc2)C1` (configuration not stated) gave Shiga inhibitor inactive and CHX counter 22.
For Cn1ccnc1Sc1cc(NCCCO)c([N+](=O)[O-])c2nonc12 the results were Shiga inhibitor inactive, HCV inh 10µM, CHX counter inactive, FMDV antiviral 25µM, Lassa entry inh inconclusive and MARV entry inh inconclusive.
O=C(Nc1ccccc1)c1cc2n(n1)C(C(F)(F)F)CC(C1CC1)N2 (configuration not stated) was read as Shiga inhibitor 58, HCV inh inactive, CHX counter 36, FMDV antiviral inactive, Lassa entry inh inactive and MARV entry inh inactive.
COc1ccc(S(=O)(=O)N(C)C[C@H]2Oc3ccc(NC(=O)CCC(F)(F)F)cc3C(=O)N([C@H](C)CO)C[C@@H]2C)cc1 was read as HCV inh inactive and FMDV antiviral inactive.
For COc1ccc(C(=O)c2c(C)oc3ccc(O)cc23)cc1 the results were Shiga inhibitor 32, HCV inh inactive, CHX counter 29 and FMDV antiviral inactive.
Screening Cc1nc2ccc(NS(=O)(=O)c3c(F)cccc3F)cc2s1 returned HCV inh inconclusive, FMDV antiviral inactive, Lassa entry inh inactive and MARV entry inh inactive.
COC(=O)c1c(-c2ccc(OC)cc2)sc2cc3c(cc12)OCO3 was read as HCV inh 11µM and FMDV antiviral inactive.
CCCN1Cc2cccc(C(=O)Nc3ccc(C)cc3)c2C1=O was read as Shiga inhibitor inactive, HCV inh inconclusive, CHX counter inactive, FMDV antiviral inactive, Lassa entry inh inactive and MARV entry inh inactive.
CCOC(=O)COc1ccccc1/C=C\[N+](=O)[O-] was read as Shiga inhibitor inactive, HCV inh inconclusive, CHX counter inactive, FMDV antiviral 14µM, Lassa entry inh 13µM and MARV entry inh 16µM.
`COC(=O)N/N=C(\C)c1ccc(Br)cc1` gave Shiga inhibitor inactive, HCV inh inactive, CHX counter inactive, FMDV antiviral inactive, Lassa entry inh inactive and MARV entry inh inconclusive.
Screening N#CC1=C(N)OC2=C(CC/C2=C\c2ccccc2Cl)C1c1ccccc1Cl (configuration not stated) returned Shiga inhibitor inactive, HCV inh inconclusive, CHX counter inactive, FMDV antiviral inactive and MARV entry inh inactive.
Screening CCOC(=O)N1CCC(NC(=O)c2cc(COc3ccccc3SC)on2)CC1 returned Shiga inhibitor inactive, HCV inh 16µM, CHX counter 27, FMDV antiviral inactive, Lassa entry inh inactive and MARV entry inh inactive.
`CCCOc1ccc(C(=O)CCNc2ccc(C)c(Cl)c2)cc1` gave Shiga inhibitor inactive, HCV inh inactive, CHX counter inactive, Lassa entry inh inactive and MARV entry inh inactive.
`Cn1nccc1NC(=O)Nc1cccc([N+](=O)[O-])c1` gave Shiga inhibitor inactive, HCV inh inactive, CHX counter inactive and FMDV antiviral inactive.
`COc1ccc(NC(=O)NC2CCCCCCC2)cc1OC` gave Shiga inhibitor inactive, HCV inh inactive, CHX counter 39.2 and FMDV antiviral inactive.
`O=C1NN(c2ccccc2)C(=O)/C1=C/c1cccs1` gave Shiga inhibitor inactive, HCV inh inactive, CHX counter inactive, Lassa entry inh inactive and MARV entry inh inactive.
CC(=O)C(C)Oc1ccc2c3c(c(=O)oc2c1)CCCC3 (configuration not stated) was read as Shiga inhibitor inactive, HCV inh inconclusive, CHX counter inactive, FMDV antiviral inactive, Lassa entry inh inactive and MARV entry inh inconclusive.

Screens (PubChem)
